The list is not random: actives were taken first. Their share in the collection is about 3.8%.
GFP derepression: epigenetic modulators derepressing GFP locus in mouse cells; 68,000 compounds, 0.09% hits; Potency, µM (top dose mostly 46.1 µM); mouse C127i GFP locus derepression, cytometry, 30 h; AID 597
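Read-out is the number of GFP-positive cells, scored as fluorescent objects 20 to 120 um wide, reflecting derepression of a silenced CMV-GFP reporter in murine C127i cells after 30 h compound exposure at 37 C.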
HBB splicing: alters splicing of the hemoglobin beta chain | HBB splicing reporter cell assay, activation; EGFP reporter with mutant IVS2-654 intron; response scale: normalised to 500 nM splice-correcting PNA | 65,000 compounds, 0.06% hits | AID 925 | Potency, µM (top dose mostly 46.1 µM), usual class: activators
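HeLa cells stably expressing EGFP interrupted by mutant beta-globin intron 2 (IVS2-654), 500/well in 2% FCS. Treated with compound for 2 days at 37C. Splicing correction scored as total well GFP intensity (488 nm excitation, 500-520 nm emission); 500 nM antisense PNA served as control.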
Ub-GFP proteasome: ubiquitin-GFP accumulation via proteasome inhibition; Ubiquitin-GFP reporter cells, proteasome inhibition, GFP fluorescence; response scale: untreated = 0%, 10 µM MG-132 = 100%; Potency, µM (top dose mostly 45.9 µM), hits mostly activators; 67,000 tested, under 10 active; AID 526; active = well fitted activation curve with a large enough effect, not every such curve was filed as active; inconclusive = small, poorly fitted or top-dose-only effect, or another doubt; inactive = no such curve, though single readings can be large or run the other way
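Proteasome block read as GFP accumulation: ubiquitin(G76V)-GFP U2OS cells exposed to compound (2.9 nM–46 uM) for 4 hr at 37 C. Normalization used untreated cells as 0% and 10 uM MG-132 as 100%; concentration-response curves fitted.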
ERK AVP inh: blocks ERK signaling stimulated by vasopressin. Potency, µM (top dose mostly 57.5 µM), hits mostly inhibitors. HEK293-V1b, vasopressin-stimulated pERK AlphaScreen. 72,000 compounds, 0.99% hits; note: nearly all actives have a fitted effect of over 55% in size
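Phosphorylated ERK1/2 detected via AlphaScreen bead proximity in lysates of V1b-expressing HEK293 cells given 25 nM vasopressin for 5 min after 30 min compound exposure (37 °C). AC50 from Hill equation; basal DMSO 0%, vasopressin 100%.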
TSHR agonist: agonists of human thyroid stimulating hormone receptor | P16473 | 73,000 compounds, 0.48% hits | HEK293-CNG-TSHR cells (CNG channel as cAMP sensor), membrane potential dye, cAMP | Potency, µM (titrated, usually from 57.1 µM), hits mostly activators; active = well fitted activation curve with a large enough effect in the main read-out, with a control signal flat, not every such curve was filed as active; inconclusive = small, poorly fitted or top-dose-only effect, or a change in a side signal; inactive = no such curve, though single readings can be large or run the other way; reference of the percent scale not stated here;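 note: the control signal comes from parental cells without the receptor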
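HEK 293 cells stably expressing TSHR and a cAMP-gated CNG channel; parental CNG-only cells as counterscreen. Cells preloaded 60 min with membrane potential dye plus 100 uM RO 20-1724, then compound 30 min; fluorescence read at 590 nm.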
HEK293 cAMP cs: parental HEK293 cAMP activation (counter-screen); parental HEK293 CNG cAMP sensor, membrane potential fluorescence; Potency, µM (titrated, usually from 57.1 µM), actives largely listed as activators; 73,000 compounds, 2.5% hits; AID 938; note: nearly all actives have a fitted effect of over 55% in size
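Counterscreen for endogenous-receptor signalling: CNG-channel HEK 293 cells report cAMP rise by membrane depolarization. After 60 min dye equilibration with 100 uM RO 20-1724, compounds incubated 30 min before bottom-read fluorescence at 590 nm.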
A number is an active result; . = inactive; ? = inconclusive; / = no result shown; ! = a repeat was not active; [ ] = remark or other dose. Unless noted, calls come from the whole dose curve; as a rule, active = well fitted curve in the direction sought with a large enough effect; inconclusive = small, poorly fitted or top-dose-only effect, or another doubt; inactive = no such curve, though single readings can be large; an effect the other way counts as inactive or inconclusive.

SMILES	GFP derepression	HBB splicing	Ub-GFP proteasome	ERK AVP inh	TSHR agonist	HEK293 cAMP cs
C[C@@H]1[C@H]2C=C[C@@H]1[C@@H](c1c3ccc(=O)c(O)c-3oc3c(O)c(O)ccc13)[C@@H]2C(=O)O	.[9.22 µM]	.[9.22 µM]	.[9.17 µM]	.[11.5 µM]	.[11.4 µM]	.[11.4 µM]
CN1[C@@H]2CC[C@H]1CC(O[C@@H](c1ccccc1)c1ccc(Cl)cc1)C2 (some centres not stated)	.	.	.	.	?	40µM
C=C(CC1(C(C)NP(=O)(c2ccccc2)c2ccccc2)CC1)c1ccccc1 (configuration not stated)	/	.	/	.	?	16µM
CC(C)N[C@@H](C)Cc1ccc(I)cc1	.	.	.	.	.	.
O=CN1C[C@H]2C[C@@H](C1)c1cccc(=O)n1C2	.[9.22 µM]	/	.	/	.	.
CCOc1ccc2[nH]c(=O)c(CN(CCO)C3(c4nnnn4C4CCCCC4)CCCCC3)cc2c1	.	.	.	.	?	25µM
CC(C)(C)c1cc(C=C(C#N)C#N)cc(C(C)(C)C)c1O	.	.	.	.	?	0.79µM
O=C1C=C2C(=CCOC2O)O1 (configuration not stated)	/	/	/	32µM	/	/
CCCCOC(=O)c1ccccc1C(=O)OCc1ccccc1	/	.	/	.	?	16µM
OC[C@H]1CCCN2CCCC[C@@H]12	.[9.22 µM]	/	.	/	.	.
NC(N)=Nc1ccc2[nH]c3c(c2c1)C[C@]1(O)[C@@H]2Cc4ccc(O)c5c4[C@]1(CCN2CC1CC1)[C@H]3O5	.	.	.	?	?	0.016µM
O=C(O)c1nn(Cc2ccc(Cl)cc2Cl)c2ccccc12	.	.	.	.	?	40µM!
CC(C)[C@@]1(NC(=O)[C@@H]2C[C@H]3c4cccc5[nH]cc(c45)C[C@@H]3N(C)C2)O[C@@]2(O)[C@H]3CCCN3C(=O)[C@@H](Cc3ccccc3)N2C1=O	.[9.22 µM]	/	.	/	.	.
COc1ccc(C2=NCC(=O)N(CC(=O)NCc3ccco3)c3sc4c(c32)CCCC4)cc1	.	.	.	.	16µM	.
c1ccc(N2CC3(CCNCC3)C2)nc1	.[9.22 µM]	.	.	.	.	.
O=C1C2CC=CCC2C(=O)N1SC(Cl)(Cl)Cl (configuration not stated)	/	.	/	16µM	?	.
CNc1ccc2oc(C[C@@H]3O[C@@]4(CC[C@H]3C)O[C@@H]([C@@H](C)C(=O)c3ccc[nH]3)[C@@H](C)C[C@H]4C)nc2c1C(=O)O	.	.	.	/	.	.
CC(C)c1nccn1Cc1ccc(Cl)cc1Cl	.[9.22 µM]	.[9.22 µM]	.[9.17 µM]	.[11.5 µM]	?	3.2µM
CC(C)CC(N(C)C)C1(c2ccc(Cl)cc2)CCC1 (configuration not stated)	/	.	/	?	?	25µM
c1cc(N2CCCC3(CCNCC3)C2)ccn1	.[9.22 µM]	.	.	.	?	2.5µM
CC(C)(C)NCc1cccn1-c1sc2c(c1C#N)CCCC2	.	.	.	.	?	25µM
C=C[C@@H]1CN2CC[C@@H]1C[C@H]2[C@H](O)c1ccnc2ccccc12	.[9.22 µM]	/	.	/	.	.
CN1CCN(c2ccc([N+](=O)[O-])c3[nH]o[n+](=O)c23)CC1	.[9.22 µM]	.[9.22 µM]	.[9.17 µM]	?	/	.[11.4 µM]
CCCCn1c(C)c(C(=O)OCC)c2c(CN3CCOCC3)c(O)ccc21	.	.	.	.	?	6.3µM
CCC/C=C(\CCC)C(NP(=O)(c1ccccc1)c1ccccc1)c1ccccc1 (configuration not stated)	/	.	/	?	?	?
SMILES	GFP derepression	HBB splicing	Ub-GFP proteasome	ERK AVP inh	TSHR agonist	HEK293 cAMP cs
c1ccc(N2CC3(CCNCC3)C2)cc1	.[9.22 µM]	.	.	.	?	10µM
C[C@H]1C(=O)O[C@H]2CCN3CC=C(COC(=O)[C@](C)(O)[C@@]1(C)O)[C@H]23	.[9.22 µM]	/	.	/	.	.
COc1ccc(C[C@@H]2NC[C@H](O)[C@H]2OC(C)=O)cc1	.[9.22 µM]	/	.	/	.	.
CN1[C@@H]2CC[C@H]1CC(OC1c3ccccc3CCc3ccccc31)C2 (some centres not stated)	.	.	.	.	.	.
O=C(O)c1nn(Cc2ccc(Cl)c(Cl)c2)c2ccccc12	/	/	/	.	/	/
Cc1nn(-c2ccccc2)c2c1C(c1ccc3c(c1)OCO3)SCC(=O)N2 (configuration not stated)	.	.	.	.	10µM	.
Cc1[nH]nc2c1C1(CCC3(CC1)OCCO3)C(C#N)=C(N)O2	.	.	.	.	10µM	.
